Data as given in PubChem BioAssay (NCATS).
Values joined by “and” are separate entries in the source; they are usually repeats but may differ in a detail not shown here. Equal values may be shown once. Results filed as inconclusive are left out. Active and inactive are the calls of the source. Calls come from the whole dose curve; as a rule, active = well fitted inhibition curve with a large enough effect; inconclusive = small, poorly fitted or top-dose-only effect; inactive = flat fitted curve, though single readings scatter. Where a SMILES comes first, the peptide text is derived from it. [ ]: non-standard residue; d: D form. 2Abz = Nc1ccccc1C(=O)O

Key:
[1] = system: CRL-7250; assay: Cytotoxic Profiling of Annotated Libraries Using Quantitative High-Throughput Screening (AID 1296008); details: Five cell lines viability, CellTiter-Glo ATP luminescence, 48-72 h; max response: active compounds read low; for max response: % is set by controls: 0 for no effect and ±100 for the full control effect
In short: (§1)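 Cells exposed to compounds for 48 or 72 hr at 37 degrees Celsius. Viability read as ATP-coupled luminescence with CellTiter-Glo after 10 min at room temperature.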

[2] = system: HEK293; assay: as above; details: Five cell lines viability, CellTiter-Glo ATP luminescence, 48-72 h; max response: active compounds read low
In short: as §1

[3] = system: HaCat; assay: as above; details: Five cell lines viability, CellTiter-Glo ATP luminescence, 48-72 h; max response: active compounds read low
In short: as §1

[4] = system: KB-3-1; assay: as above; details: Five cell lines viability, CellTiter-Glo ATP luminescence, 48-72 h; max response: active compounds read low
In short: as §1

[5] = system: NIH3T3; assay: as above; details: Five cell lines viability, CellTiter-Glo ATP luminescence, 48-72 h; max response: active compounds read low
In short: as §1

[6] = system: HACAT; assay: qHTS assay to identify novel small-molecules to repurpose for Merkel cell carcinoma treatment (AID 1296009); details: MCC and control cell lines, CellTiter-Glo viability, 72 h; at 44.8 µM (top of the series) unless noted
In short: (§2)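 Dose-response viability screen; 72 hr exposure at 37 degree celsius; CellTiter-Glo added, 10 min room temperature, luminescence read; RLUs scaled between no-cell and DMSO wells.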

[7] = system: HEK293T; assay: as above; details: MCC and control cell lines, CellTiter-Glo viability, 72 h; series mostly up to 44.8 µM
In short: as §2
Note: nearly all actives have a fitted effect of over 60% in size.

C[C@@H]1O[C@@H](O[C@H]2[C@H](OC(=O)[C@]34CCC(C)(C)C[C@H]3C3=CCC5[C@@]6(C)C[C@H](O)[C@H](O[C@@H]7O[C@H](CO)[C@@H](O[C@@H]8O[C@H](CO)[C@@H](O)[C@H](O)[C@H]8O)[C@H](O)[C@H]7O)[C@@](C)(CO)C6[C@H](O)C[C@@]5(C)[C@]3(C)C[C@H]4O)OC[C@H](O)[C@@H]2O)[C@H](O)[C@H](O)[C@H]1O[C@@H]1OC[C@@H](O)[C@H](O[C@@H]2OC[C@](O)(CO)[C@H]2O)[C@H]1O (stereo partly drawn)
inactive: max response [1] 4.17% | outcome [2] | outcome [3] | outcome [4] | max response [5] 4.2% | outcome [6] inactive [at 9.27 µM] | outcome [7] inactive [at 9.27 µM]

CCOC(=O)[C@H](CCc1ccccc1)N[C@@H](C)C(=O)N1C2CCCCC2C[C@H]1C(=O)O (stereo partly drawn)
inactive: outcome [1] | outcome [2] | outcome [3] | max response [4] 6.12% | outcome [5] | outcome [6] | Potency [7]

CC(=O)O[C@@H]1[C@H]2[C@@H](OC(=O)c3ccccc3)[C@@H](C)C[C@]2(O)[C@H](OC(C)=O)[C@@]2(C)[C@@H]3CC(C)(C)C(=O)[C@]3(OC(C)=O)C[C@@]12C
inactive: outcome [1] | outcome [2] | outcome [3] | outcome [4] | max response [5] 4.53% | outcome [6] inactive [at 17.4 µM] | Potency [7]

CCCCN(CCCC)C(=O)CN1C[C@H](c2ccc3c(c2)OCO3)[C@@H](C(=O)O)[C@@H]1c1ccc(OC)cc1
inactive: max response [1] -2.69% | outcome [2] | outcome [3] | outcome [4] | max response [5] 2.42% and 5% | outcome [6] | Potency [7]

COc1cc2c(cc1O)C1(Cc3ccc4c(c3C1=O)OCO4)N(C)CC2 (stereo not drawn)
inactive: max response [1] 3.99% | outcome [2] | outcome [3] | max response [4] 1.1% | outcome [5] | outcome [6] | Potency [7]

CC(C)[C@H]1CCC(CO)=C[C@@H]1/C=C(\CO)C(=O)O
inactive: max response [1] -1.21% | outcome [2] | outcome [3] | max response [4] 7.99% | max response [5] -1.04% | outcome [6] | Potency [7]

O=C(O)Cc1nn(Cc2nc3cc(C(F)(F)F)ccc3s2)c(=O)c2nccnc12
inactive: outcome [1] | outcome [2] | outcome [3] | max response [4] 9.35% | max response [5] 3.31% | outcome [6] | Potency [7]

CC1(C)CC[C@]2(C(=O)O)CC[C@]3(C)C(=CCC4[C@@]5(C)CCC(O[C@@H]6OC[C@H](O)[C@H](O)[C@H]6O[C@@H]6O[C@H](CO)[C@@H](O)[C@H](O)[C@H]6O)[C@@](C)(CO)C5CC[C@]43C)[C@@H]2C1 (stereo partly drawn)
inactive: max response [1] -0.0042% | outcome [2] | outcome [3] | max response [4] 4.54% | max response [5] 2.38% | outcome [6] inactive [at 17.4 µM] | Potency [7]

O=C1N(CC2CCCCN2)CCN1c1ccccc1 (stereo not drawn)
inactive: max response [1] -3.2% | outcome [2] | outcome [3] inactive; activator | outcome [4] | outcome [5] | outcome [6] inactive; activator | Potency [7]

CC1=CC(=O)CC(C)(C)C1CCC(C)OC1OC(COC(=O)c2cc(O)c(O)c(O)c2)C(O)C(O)C1O (stereo not drawn)
inactive: max response [1] -1.65% | outcome [2] | outcome [3] | outcome [4] | outcome [5] | outcome [6] inactive [at 17.4 µM] | Potency [7]

CCC(C)C1NC(=O)C2CCCN2C(=O)C(C(C)C)NC(=O)c2ccccc2NC(=O)C(Cc2ccc(O)cc2)NC(=O)C(C)NC(=O)C(C(C)O)NC1=O (stereo not drawn) (cyclo([2Abz]VPITAY); configuration not given here)
inactive: max response [1] -3.19% | outcome [2] | outcome [3] | outcome [4] | outcome [5] | outcome [6] inactive [at 17.4 µM] | Potency [7]

COC(=O)C1C(CC(C)=O)C=CC(O)C12Oc1cc(C)cc(O)c1C2=O (stereo not drawn)
inactive: max response [1] -4.03% | outcome [2] | outcome [3] | max response [4] 4.45% | max response [5] 3.58% | outcome [6] | Potency [7]

C=C1C[C@]23C[C@H]1CC[C@H]2[C@@]12C=C[C@H](O)[C@@](C)(C(=O)O1)[C@H]2[C@@H]3C(=O)O
inactive: max response [1] -5.97% | outcome [2] | outcome [3] | outcome [4] | outcome [5] | outcome [6] | Potency [7]

O=C(NN1CCCCC1)c1nn(-c2ccc(Cl)cc2Cl)c(-c2ccc(C#Cc3ccc(C(F)(F)F)cc3)s2)c1CNS(=O)(=O)N1CCCC1
inactive: max response [1] -7.83% | outcome [2] | outcome [3] | max response [4] 4.58% | outcome [5] | outcome [6] | Potency [7]

CO[C@H]1C=C2C(CC[C@H](O[C@@H]3O[C@H](CO)[C@@H](O)[C@@H](O)[C@H]3O)C2(C)C)[C@]2(C)CC[C@]3(C)C([C@H](C)C(O)C(C=C(C)C)O[C@@H]4O[C@H](CO)[C@@H](O)[C@@H](O)[C@H]4O)CC[C@@]3(C)C12 (stereo partly drawn)
inactive: max response [1] -4.36% | outcome [2] | outcome [3] | max response [4] 6.33% | max response [5] 3.68% | outcome [6] inactive [at 9.27 µM] | outcome [7] inactive [at 9.27 µM]

CC(C)(O)/C=C1/C(=O)C(C)(C)C(=O)C(C)(C)C1(O)O[C@@H]1O[C@H](COC(=O)c2cc(O)c(O)c(O)c2)[C@@H](O)[C@H](O)[C@H]1O (stereo partly drawn)
inactive: max response [1] -11.2% | outcome [2] | outcome [3] | outcome [4] | max response [5] 4.71% | outcome [6] inactive [at 17.4 µM] | Potency [7]

O=C(O[C@H]1[C@@H]2C[C@@H]3OC[C@@](O)([C@H]2[C@H](O[C@@H]2O[C@H](CO)[C@@H](O)[C@H](O)[C@H]2O)O3)[C@@H]1O)c1ccccc1
inactive: outcome [1] | outcome [2] | outcome [3] | outcome [4] | outcome [5] | outcome [6] inactive [at 17.4 µM] | Potency [7]

CC1(C)C(O)CCC2(C)C1C(O)C=C1COC(=O)C12O (stereo not drawn)
inactive: max response [1] 2.08% | outcome [2] | outcome [3] | max response [4] 5.78% | max response [5] 0.735% | outcome [6] | Potency [7]

CC(NC(=O)CC(=O)O)c1nc2ccccc2c(=O)[nH]1 (stereo not drawn)
inactive: max response [1] -1.93% | outcome [2] | outcome [3] | outcome [4] | outcome [5] | outcome [6] | Potency [7]

O=C(O)C[C@@H](NC(=O)c1cc(-c2ccc(-c3ccncc3)cc2)cs1)c1ccccc1
inactive: max response [1] 1.97% | outcome [2] | outcome [3] | max response [4] 4.03% | max response [5] 1.34% | outcome [6] | Potency [7]

O=c1ccn(C2OC(CO)C(O)C2O)c(=O)[nH]1 (stereo not drawn)
inactive: outcome [1] | outcome [2] | outcome [3] | outcome [4] | max response [5] 1.59% | outcome [6] | Potency [7]

COc1cc(COC2OC(CO)C(O)C(O)C2O)cc(OC)c1O (stereo not drawn)
inactive: outcome [1] | outcome [2] | outcome [3] | outcome [4] | outcome [5] | outcome [6] | Potency [7]

C=C1CC2(C(=O)O)CC1CCC2C1(C)CCCC2(C)C(=O)OC(O)C21 (stereo not drawn)
inactive: max response [1] -12.2% | outcome [2] | outcome [3] | outcome [4] | max response [5] 0.0241% | outcome [6] | Potency [7]

C=C[C@@]1(C)CC(=O)C2[C@](C)(O1)[C@@H](OC(C)=O)[C@@H](O)[C@H]1C(C)(C)CCC[C@]21C (stereo partly drawn)
inactive: max response [1] -2.88% | outcome [2] | outcome [3] | max response [4] 7.42% | outcome [5] | outcome [6] inactive [at 9.27 µM] | outcome [7] inactive [at 9.27 µM]

CNC(=O)COC(=O)NCCC1CCN(c2cccc(C)n2)CC1
inactive: max response [1] -5.78% | outcome [2] | outcome [3] | max response [4] 9.28% | max response [5] -5.35% | outcome [6] | Potency [7]

CC(C#N)C(C)O[C@@H]1O[C@H](CO)[C@@H](O)[C@H](O)[C@H]1O (stereo partly drawn)
inactive: outcome [1] | outcome [2] | outcome [3] | outcome [4] | outcome [5] | outcome [6] | Potency [7]

O=C(O)[C@H]1CCCC[C@H]1C(=O)N1CCc2ccccc2[C@H]1CN1C(=O)c2ccccc2C1=O
inactive: max response [1] 1.46% | outcome [2] | outcome [3] | outcome [4] | max response [5] 2.69% | outcome [6] | Potency [7]

O=C(O)c1ccc(CCCc2ccc(OCCc3ccc(F)cc3)cc2)o1
inactive: max response [1] -2.7% | outcome [2] | outcome [3] | outcome [4] | outcome [5] | outcome [6] | Potency [7]

CC1OC(OC2C(O)C(C(=O)O)OC(OC3CCC4(C)C(CCC5(C)C4C=CC4=C6CC(C)(C)CC(O)C6(C)CCC45C)C3(C)C)C2OC2OCC(O)C(O)C2O)C(O)C(O)C1O (stereo not drawn)
inactive: max response [1] -1.54% | outcome [2] | outcome [3] | max response [4] 1.62% | outcome [5] | outcome [6] inactive [at 9.27 µM] | outcome [7] inactive [at 9.27 µM]

COc1cc2c(cc1OC)CN(C(=O)[C@@H](NCc1ccncc1)C(C)(C)C)CC2
inactive: outcome [1] | outcome [2] | outcome [3] | max response [4] 5.18% | outcome [5] | outcome [6] | Potency [7]

C=C[C@H]1[C@H](O[C@@H]2O[C@H](CO)[C@@H](O)[C@H](O)[C@H]2O)OC=C2C(=O)OCC[C@]21O
inactive: max response [1] 0.194% | outcome [2] | outcome [3] | max response [4] 0.223% | outcome [5] | outcome [6] | Potency [7]

CCC1CC2C(C)=CC3CCCCC3C2(C)C2(OC(=O)C(C)(O)OC2=O)O1 (stereo not drawn)
inactive: max response [1] 0.081% | outcome [2] | outcome [3] | outcome [4] | max response [5] 1.16% | outcome [6] | Potency [7]

C=C(C(=O)O)[C@@H]1CC=C2CCC[C@H](C)[C@@]2(C)C1
inactive: max response [1] -11.2% | outcome [2] | outcome [3] | max response [4] 4.53% | outcome [5] | outcome [6] | Potency [7]

CCCC1=CC2=C(CO1)C(=O)C(C)(OC(=O)c1c(C)cc(OC)cc1O)C(O)C2 (stereo not drawn)
inactive: max response [1] -27.1% | outcome [2] | outcome [3] | max response [4] 0.111% | outcome [5] | outcome [6] inactive [at 17.4 µM] | Potency [7]
